Screens: PubChem BioAssay, National Center for Advancing Translational Sciences (NCATS)
An excerpt weighted towards active compounds, which were near 9.2% of everything screened.
JMJD2E inh: blocks human JMJD2E demethylase activity; B2RXH2; JMJD2E catalytic domain, FDH-coupled NADH fluorescence (FDH is formaldehyde dehydrogenase); Potency, µM (series often up to 57.1 µM), without a hit: top-dose activity change, negative = inhibition, most hits filed as inhibitors; actives 1.6% (n = 230,000);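 note: 0% = wells with enzyme and -100% = buffer wells without enzyme; nearly all actives have a fitted effect of over 50% in size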
HTT aggregate: inhibitors of mutant huntingtin aggregate formation in PC12 cells | PC12 HttQ103-GFP aggregates, Acumen cytometry, 40 h | Potency, µM (doses to about 46.1 µM), for inactives: at the top dose activity change, negative = inhibition, actives largely listed as inhibitors | actives 1.1% (n = 220,000); active = well fitted curve in the direction sought with a large enough effect; inconclusive = small, poorly fitted or top-dose-only effect, or another doubt; inactive = no such curve, though single readings can be large; an effect the other way counts as inactive or inconclusive; note: % is set by controls: 0 for no effect and ±100 for the full control effect; nearly all actives have a fitted effect of over 60% in size
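Ecdysone-promoter PC12 model expressing HTT exon 1 Q103 fused to GFP, induced by tebufenozide at 100 nM final. Compounds titrated; aggregates sized 1–25 µm scored on a 488 nm laser cytometer.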
ALDH1A1 block: blocks purified human ALDH1A1 activity; P00352; Purified ALDH1A1, NADH fluorescence, propionaldehyde substrate; Potency, µM (highest dose often 75.3 µM), inactives show at the highest dose activity, negative = inhibition, most hits filed as inhibitors; actives 7.3% (n = 220,000); AID 1030;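 note: plate controls were no enzyme wells and a reference inhibitor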
LMNA splice mod: modulators of lamin A splicing; Potency, µM (highest dose often 46.1 µM), for inactives: at the top dose ratio change, negative = inhibition, actives largely listed as inhibitors; actives 0.01% (n = 200,000); HeLa LMNA splicing GFP/RFP minigene ratio, 48 h; active = well fitted inhibition curve with a large enough effect in the signal ratio, with a control signal flat, not every such curve was filed as active; inconclusive = small, poorly fitted or top-dose-only effect, or effect the other way, or a change in a side signal; the % refers to the signal ratio; note: % is set by controls: 0 for no effect and ±100 for the full control effect
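S3 HeLa stable clones carrying a lamin A-EGFP splicing minigene plus DsRed2 were seeded at 600 cells/well in Opti-MEM with 2% FBS, pin-dosed and incubated 48 h at 37°C. Acumen cytometry (488 nm) gave the GFP/RFP total-intensity ratio.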
HTT ATP protect: protects HTT-Q103 PC12 cells, measured by ATP. actives 0.14% (n = 230,000). PC12 HTT-Q103 induced, cytoprotection, ATP luminescence, 40 h. Potency, µM (doses to about 56.4 µM), inactives show cytoprotection (ATP increase), usual class: activators; active = well fitted curve in the direction sought with a large enough effect; inconclusive = small, poorly fitted or top-dose-only effect, or another doubt; inactive = no such curve, though single readings can be large; an effect the other way counts as inactive or inconclusive; note: % of control where 0% means no effect; nearly all actives have a fitted effect of over 45% in size
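Rat PC12, Q103 Htt exon1-GFP fusion, ecdysone promoter; tebufenozide inducer 100 nM final; compound titration; qHTS, 1500 cells/well; ATPlite luminescent read.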
HPGD inh: HPGD (human) dehydrogenase inhibition; P15428; purified HPGD, NADH fluorescence kinetic, PGE2 substrate; Potency, µM, for the others: at the top dose activity change, negative = inhibition, actives largely listed as inhibitors; actives 4.3% (n = 150,000); AID 894; note: % is set by controls: 0 for no effect and ±100 for the full control effect
Target sequence (P15428 whole entry, looked up): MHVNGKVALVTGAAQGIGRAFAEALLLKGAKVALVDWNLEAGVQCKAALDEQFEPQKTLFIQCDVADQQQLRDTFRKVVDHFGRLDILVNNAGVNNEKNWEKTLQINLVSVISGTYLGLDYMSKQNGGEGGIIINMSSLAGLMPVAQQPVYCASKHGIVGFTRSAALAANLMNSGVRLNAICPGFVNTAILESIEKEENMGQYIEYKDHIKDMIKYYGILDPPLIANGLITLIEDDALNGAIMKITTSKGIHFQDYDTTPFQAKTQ
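NADH formation kinetics: reaction with 30 uM PGE2 and 1 mM NAD+ (final), 20 nM enzyme, Tris-HCl pH 8 with Tween 20, after 15 min compound preincubation at room temperature. Fluorescence change, last versus first of five reads.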
* marks the source's active call; other numbers are inactive results; i = inactive; ? = inconclusive; / = no result given; [ ] = dose if it differs, or a comment. Unless noted, calls come from the whole dose curve; as a rule, active = well fitted inhibition curve with a large enough effect (not every such curve was filed as active); inconclusive = small, poorly fitted or top-dose-only effect, or another doubt; inactive = no such curve, though single readings can be large or run the other way. Potency is the fitted concentration of half-maximal effect.

SMILES	JMJD2E inh	HTT aggregate	ALDH1A1 block	LMNA splice mod	HTT ATP protect	HPGD inh
Cn1cc(-c2nc3cnc(Oc4cccc(Cl)c4)nc3n(CCC#N)c2=O)c2ccccc21	/	/	2%	/	11%	-3%
O=C(CN1CCN(S(=O)(=O)c2ccc(Cl)cc2)CC1)Nc1ccc2c(c1)OCCO2	-1%	5%	?	-1%	4%[0.074 µM]	-1%
O=C(Nc1ccc2snnc2c1)N1CCOCC1	-26%	5%	7%	1%	-6%[10 µM]	-15%
c1cc(NNc2cccc(-c3nn[nH]n3)c2)cc(-c2nn[nH]n2)c1	/	/	?	/	-3%[10 µM]	-5%
O=C(NCc1ccco1)C12CN(Cc3ccccc3)CC1C(c1ccc([N+](=O)[O-])cc1)=NO2 (stereo unspecified)	2%	7%	4µM*	4%	-24%	-13%
CC1CCN(C(=O)c2cnn(-c3cccc(Cl)c3)c2C2CCN(C(=O)OC(C)(C)C)CC2)CC1	/	/	/	-2%[46 µM]	/	/
Cn1cc(CN2CCc3c([nH]c4ccccc34)C2C(C)(C)C)cn1 (stereo unspecified)	?	6%[9.22 µM]	-3%	/	-7%[10 µM]	/
CNC(=S)Nc1cccc2[nH]ncc12	3%	11%	1%	-7%	11%[10 µM]	-2%
Cc1nnc(SCC(=O)NCc2ccco2)n1-c1ccc(F)cc1	14%	-1%	25µM*	-5%	-6%[10 µM]	-8%
COCCOC(=O)c1c(C)n(C)c2ccc(OC(=O)c3ccco3)cc12	4%	9%	-2%	4%	4%[10 µM]	-6%
CC(/C=N/NC(=S)Nc1cccc(S(=O)(=O)N(C)C)c1)c1ccccc1 (stereo unspecified)	-4%	-21%	7.9µM*	-12%	19%[10 µM]	35µM*
CCOCC(=O)Nc1nnc(COc2ccc(Cl)cc2)s1	0%	10%	3.5µM*	?	-35%	11µM*
COc1ccc(CNC(=O)C(c2ccncc2)N(C(=O)Cc2cccs2)c2ccccc2)cc1 (stereo unspecified)	-3%	15%	-7%	-2%	2%[10 µM]	-3%
Cn1c(CNC(=O)c2ccccc2F)nnc1SCC(=O)N1CCN(c2ccccc2)CC1	2%	8%	?	29%[46 µM]	-95%	/
Cn1cnnc1SCC(=O)Nc1ccc2nc(SCc3ccccc3Cl)sc2c1	3%	-12%	25µM*	-12%	-14%[10 µM]	-19%
[O-][N+](CCO)(CCO)c1ncnc2nc[nH]c12	/	/	4%[13.5 µM]	/	-5%[10 µM]	-11%
Cc1ccc(-c2nc(N)s[n+]2-c2ccccc2)cc1	1%	4%	7.1µM*	-11%	-3%[10 µM]	2.2µM*
CCOc1cccc(-c2nnc3sc(C4CCCCC4)nn23)c1	0%	?	25µM*	?	-7%	32µM*
COc1ccccc1N1C[C@@H]2C[C@@H](c3ccco3)N3CCC[C@@]23C1=O	0%	7.1µM*	?	/	-178%	/
CCN(CC)c1ccc(C=Nc2cc(C)cc(C)c2)c(O)c1	0%	8%	14µM*	-2%	/	-23%
CC1=C(C(=O)Nc2ccccc2)C2(CCCCC2)C(C#N)=C(S)N1	-3%	9%	20µM*	-3%	2%[10 µM]	25µM*
Cc1nc([N+](=O)[O-])c(Sc2nc3ccc([N+](=O)[O-])cc3[nH]2)n1Cc1ccccc1	7%	2%	7.5µM*	?	?	?
COC(=O)c1ccc(C2N=C(c3cccs3)CC(c3ccccc3O)N2)cc1 (stereo unspecified)	?	?	?	?	-160%	/
CCOC(=O)c1[nH]c2ccc(Br)cc2c1NC(=O)CCN1CCC(C)CC1	-8%	0%	11µM*	-6%	-8%	-15%
CCCn1c(N)c(C(=O)COc2ccc(Br)cc2F)c(=O)n(C)c1=O	6%	?	-12%	/	-55%	/
CC(C)NS(=O)(=O)c1ccc(CCC(=O)Nc2ccc3c(c2)OCO3)cc1	-3%	-12%	0.4µM*	-12%	9%	-12%
